The antibiotic and cytotoxicity screens of Wong et al. (2023)
Among all 39,000 compounds or so, about 3,300 (8.5%) were called active. The list comes from a sample in which actives are over-represented; it also holds similar structures and randomly drawn compounds.

Tested on: HepG2
Test: cytotoxicity call (relative viability < 0.9)
Conditions: 10 µM

Q: How did the cytotoxicity call turn out when `Cc1ccc(S(=O)(=O)Nc2ccc3c(c2)C(=O)N([C@@H](C)CO)C[C@H](C)[C@H](CN(C)Cc2ccc(C(F)(F)F)cc2)OCCCC[C@@H](C)O3)cc1` was run?
A: inactive

Q: Which cytotoxicity call does the source give for `C[C@@H]1CN([C@@H](C)CO)C(=O)CCCn2nncc2CO[C@@H]1CN(C)C(=O)C1CC1` here?
A: inactive

Q: Which cytotoxicity call does the source give for `C[C@@H]1CCCCO[C@H](CN(C)Cc2ccc3c(c2)OCO3)[C@H](C)CN([C@H](C)CO)C(=O)c2cc(NC(=O)Nc3ccccc3)ccc2O1` here?
A: active

Q: How did the cytotoxicity call turn out when `C[C@H](O)C#Cc1ccc2c(c1)O[C@@H](CN(C)C(=O)C1CCCCC1)[C@H](C)CN([C@H](C)CO)S2(=O)=O` was run?
A: inactive

Q: `C[C@H]1CN([C@@H](C)CO)C(=O)c2cc(NS(=O)(=O)c3ccccc3)ccc2O[C@H]1CN(C)S(=O)(=O)c1cccs1` was tested. Which cytotoxicity call did it give?
A: inactive

Q: How did the cytotoxicity call turn out when `COc1ccc([Si](C)(C)[C@H]2[C@H](CC(=O)N(CCO)Cc3ccccc3)O[C@@]3(C(=O)N(Cc4cccc(N5C(=O)c6cccc7cccc5c67)c4)c4ccccc43)[C@@H]2C)cc1` was run?
A: active

Q: For `C[C@@H]1CN([C@@H](C)CO)C(=O)c2cc(NC(=O)Nc3cccc4ccccc34)ccc2O[C@@H]1CN(C)Cc1ccc(-c2ccccc2)cc1`, which cytotoxicity call is on record?
A: inactive

Q: With `C[C@H](CO)N1C[C@H](C)[C@H](CN(C)Cc2ccc(C(=O)Nc3ccccc3N)cc2)Oc2ccc(NC(=O)Nc3ccccc3)cc2C1=O` as the compound, how does the cytotoxicity call read?
A: inactive

Q: `O=C(CCCCCCC(=O)Nc1ccc([C@H]2O[C@@H](CSc3ccncc3)C[C@H](c3ccccc3)O2)cc1)NO` was tested. Which cytotoxicity call did it give?
A: inactive

Q: With `C[C@@H]1CCCCO[C@@H](CN(C)C(=O)Cc2ccccc2)[C@@H](C)CN([C@H](C)CO)C(=O)c2cc(NC(=O)Nc3ccc(F)cc3)ccc2O1` as the compound, how does the cytotoxicity call read?
A: inactive

Q: How did the cytotoxicity call turn out when `COCC(=O)Nc1ccc2c(c1)C(=O)N(C)[C@@H]1CC[C@@H](CC(=O)N3CCc4ccccc4C3)O[C@@H]1CO2` was run?
A: inactive

Q: For `COC(=O)[C@@]12CC[C@@H](C)[C@@H](C)[C@@H]1C1=CC[C@H]3[C@@]4(C)CC[C@@H](OC(C)=O)C(C)(C)[C@@H]4CC[C@@]3(C)[C@@]1(C)CC2`, which cytotoxicity call is on record?
A: inactive

Q: With `CS(=O)(=O)N1CC[C@]2(COCc3cnc(N4CCOCC4)nc32)C1` as the compound, how does the cytotoxicity call read?
A: inactive

Q: With `C[C@@H]1CN([C@@H](C)CO)C(=O)c2cc(NC(=O)Nc3ccccc3)ccc2O[C@@H](C)CCCCO[C@H]1CN(C)Cc1ccc(Cl)c(Cl)c1` as the compound, how does the cytotoxicity call read?
A: inactive

Q: `O=C(Nc1nccs1)[C@H]1[C@H](CO)[C@H]2Cn3c(cccc3=O)[C@@H]1N2C(=O)C1CC1` was tested. Which cytotoxicity call did it give?
A: inactive

Q: How did the cytotoxicity call turn out when `COc1cc(-c2coc3cc(OC4OC(CO)C(O)C(O)C4O)c(OC)c(O)c3c2=O)cc(O)c1OC` (stereo not drawn) was run?
A: active

Q: `C[C@@H]1CN([C@H](C)CO)C(=O)Cc2cc(NC(=O)Nc3cccc4ccccc34)ccc2O[C@@H]1CN(C)CC1CCCCC1` was tested. Which cytotoxicity call did it give?
A: active

Q: `C[C@H](CO)N1C[C@H](C)[C@H](CN(C)CC2CC2)OCCCC[C@H](C)Oc2ccc(NC(=O)Nc3ccc(F)cc3)cc2C1=O` was tested. Which cytotoxicity call did it give?
A: inactive

Q: Which cytotoxicity call does the source give for `CC(C)NC(=O)N(C)C[C@@H]1Oc2c(NC(=O)Nc3ccc4c(c3)OCO4)cccc2C(=O)N([C@@H](C)CO)C[C@@H]1C` here?
A: inactive

Q: Which cytotoxicity call does the source give for `C[C@@H]1CN([C@H](C)CO)C(=O)Cc2cc(NC(=O)CCN3CCOCC3)ccc2O[C@H]1CN(C)S(=O)(=O)c1cccs1` here?
A: inactive

Q: `O=C(O)CCN1CCCC1=O` was tested. Which cytotoxicity call did it give?
A: inactive

Q: Which cytotoxicity call does the source give for `CC1(C)C=C(C(=O)N2CCOCC2)C(C)(C)N1` here?
A: inactive

Q: For `C[C@H]1CN([C@@H](C)CO)C(=O)Cc2cc(NS(=O)(=O)c3ccccc3)ccc2O[C@H]1CN(C)S(=O)(=O)c1cn(C)cn1`, which cytotoxicity call is on record?
A: inactive

Q: With `C[C@H](CO)N1C[C@H](C)[C@@H](CN(C)CC2CCCCC2)OCCCC[C@H](C)Oc2ccc(NC(=O)Nc3ccccc3)cc2C1=O` as the compound, how does the cytotoxicity call read?
A: inactive

Q: How did the cytotoxicity call turn out when `C[C@H]1CN([C@@H](C)CO)C(=O)CCCn2nncc2CO[C@H]1CN(C)C(=O)c1ccc(N2CCN(C)CC2)cc1` was run?
A: inactive

Q: With `C[C@H](CO)N1C[C@H](C)[C@H](CN(C)S(C)(=O)=O)Oc2ccc(NC(=O)CCN3CCOCC3)cc2CC1=O` as the compound, how does the cytotoxicity call read?
A: inactive

Q: For `COc1ccc(CN(C)C[C@H]2OCCCC[C@H](C)Oc3ccc(NC(=O)Nc4ccc(C(F)(F)F)cc4)cc3C(=O)N([C@@H](C)CO)C[C@@H]2C)cc1`, which cytotoxicity call is on record?
A: active

Q: With `C[C@@H]1CCCCO[C@@H](CN(C)CC2CC2)[C@H](C)CN([C@H](C)CO)C(=O)c2cc(NC(=O)Nc3cccc4ccccc34)ccc2O1` as the compound, how does the cytotoxicity call read?
A: inactive

Q: For `COc1ccccc1CNC(=O)C[C@@H]1C[C@H]2c3cc(NC(=O)Nc4ccc(C(F)(F)F)cc4)ccc3O[C@H]2[C@@H](CO)O1`, which cytotoxicity call is on record?
A: active

Q: Which cytotoxicity call does the source give for `COC(=O)[C@H](Cc1ccccc1)N1CC2=CC(=O)[C@H](C3CC3)[C@H]2[C@@H]1[C@@H](O)CCn1cc(-c2cccc(/C=C/C(=O)NO)c2)nn1` here?
A: inactive

Q: With `C[C@H]1CN([C@@H](C)CO)S(=O)(=O)c2ccc(-c3cccc(F)c3)cc2O[C@H]1CN(C)S(C)(=O)=O` as the compound, how does the cytotoxicity call read?
A: inactive

Q: With `C[C@@H]1CCCCO[C@H](CN(C)Cc2ccc(C(F)(F)F)cc2)[C@H](C)CN([C@@H](C)CO)C(=O)c2cc(NC(=O)c3ccccc3)ccc2O1` as the compound, how does the cytotoxicity call read?
A: active

Q: Which cytotoxicity call does the source give for `C[C@@H]1CN([C@@H](C)CO)C(=O)CCCn2cc(nn2)CO[C@@H]1CN(C)C(=O)Nc1cccc2ccccc12` here?
A: inactive

Q: With `CC(C)NC(=O)Nc1ccc2c(c1)CC(=O)N([C@@H](C)CO)C[C@@H](C)[C@H](CN(C)S(=O)(=O)c1ccc(F)cc1)O2` as the compound, how does the cytotoxicity call read?
A: inactive

Q: Which cytotoxicity call does the source give for `C[C@@H]1CN([C@H](C)CO)C(=O)c2cc(NS(=O)(=O)c3cn(C)cn3)ccc2O[C@@H]1CN(C)S(C)(=O)=O` here?
A: inactive

Q: With `COc1ccc2c3c([nH]c2c1)[C@@H](CO)N(C[C@]13CCN(CC1)CC1CCCCC1)C(=O)Nc1cccc(c1)F` as the compound, how does the cytotoxicity call read?
A: active

Q: Which cytotoxicity call does the source give for `COc1ccc(S(=O)(=O)Nc2cccc3c2O[C@@H](CN(C)S(=O)(=O)c2cccs2)[C@H](C)CN([C@@H](C)CO)C3=O)cc1` here?
A: inactive
